# PubChem BioAssay
# Potency and affinity values are given separately. Records with an inconclusive call do not appear. Activity calls are given as the source filed them.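 Rule for the calls, unless noted: active = signal-lowering compounds whose fitted half-maximal concentration is at or below twice the top tested dose in every run; inconclusive = runs disagree, flat 30 to 70% inhibition, or poor curve fit; inactive = the rest.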
# Test: inhibitors of CMV-promoter luciferase reporter, dose response, counter-screen for Pax8 inhibitor project, cell-based, HEK293, luminescence, dry powder (AID 743020);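 note: HEK293 cells stably expressing the CMV luciferase reporter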
# Settings: SteadyGlo luminescence, 24 h; series mostly up to 35 µM; activity change, negative = inhibition: at the top concentration
row,Structure (SMILES),"activity change, negative = inhibition"
1,CCCN(CCC)Cc1c(C(=O)N/N=C/C(C)=C\c2ccco2)nnn1-c1nonc1N,-9.09% (inactive)
2,CC1=C(C(=O)OC2CCCCC2)C(c2cccnc2)n2ncnc2N1 (stereo not drawn),14.5% (inactive)
3,O=C(Nc1cccc(NC(=O)c2ccc([N+](=O)[O-])o2)c1)c1ccco1,5.65% (inactive)
4,O=C(CCCN1C(=O)/C(=C/c2cccc(Br)c2)SC1=S)Nc1cccnc1,15.6% (inactive)
5,COc1cccc(/C=C2\SC(=S)N(CCC(=O)NCCc3ccc(O)cc3)C2=O)c1,8.81% (inactive)
6,Cc1ccccc1N=C1N=C(N)c2ccccc21,10.2% (inactive)
7,CCSc1nc(-c2ccccc2)nc(C(Cl)Cl)n1,3.78% (inactive)
8,O=C(CCc1ccc(S(=O)(=O)NCc2ccccc2)cc1)NCc1ccco1,-1.01% (inactive)
9,C[C@H](CO)N1C[C@H](C)[C@@H](CN(C)Cc2ccncc2)Oc2ccc(NC(=O)Nc3ccc(C(F)(F)F)cc3)cc2CC1=O,0.151% (inactive)
10,COc1ccc(C(=O)N/N=C/c2ccc(OC)c(CN3CCN(c4ccc(F)cc4)CC3)c2)cc1,4.19% (inactive)
11,CN(Cc1ccccc1)N=Nc1nc[nH]c1C(N)=O,11.6% (inactive)
12,O=C(N/N=C/c1ccsc1)c1cc(-c2cccs2)nc2ccccc12,-8.34% (inactive)
13,O=C(Nc1cccc(NC(=O)c2ccccc2Cl)c1)c1ccc([N+](=O)[O-])o1,6.42% (inactive)
14,Cc1ccc(-c2cn3cc(C)ccc3n2)cc1,-28.3% (inactive)
15,C[C@@H]1CCCCO[C@@H](CN(C)Cc2ccc(Cl)c(Cl)c2)[C@H](C)CN([C@@H](C)CO)C(=O)c2cc(NC(=O)CCC(F)(F)F)ccc2O1,-22.9% (inactive)
16,C=C1C(=O)O[C@@H]2[C@H]1CC[C@H](C)[C@]1(O)CCC(=O)[C@@]21C,11.3% (inactive)
17,C=CC(=O)N1C/C(=C/c2ccc(Cl)cc2)C(=O)/C(=C\c2ccc(Cl)cc2)C1,6.73% (inactive)
18,Cc1ccc2c(c1C)-c1c(ccc(C)c1C)C(=O)C2=O,1.99% (inactive)
19,COc1cc(Cl)c(NC2=CC(=O)C(=O)c3ccccc32)c(OC)c1,-21.2% (inactive)
20,O=C(Nc1ccc(Cl)cc1)Nc1ccc(N2CCCC2)c(S(=O)(=O)Nc2ccccc2Cl)c1,-30.8% (inactive)

row,Structure (SMILES),"activity change, negative = inhibition"
1,C[C@@H]1CCCCO[C@@H](CN(C)Cc2ccc3c(c2)OCO3)[C@H](C)CN([C@@H](C)CO)C(=O)c2cc(NC(=O)Nc3ccc(C(F)(F)F)cc3)ccc2O1,-0.657% (inactive)
2,O=C(Nc1cccc(C2=NCCN2)c1)Nc1cccc(C2=NCCN2)c1,6.96% (inactive)
3,CCC(OC(=O)c1ccc(S(C)(=O)=O)c([N+](=O)[O-])c1)C(=O)NC1C2CC3CC(C2)CC1C3 (stereo not drawn),-29.4% (inactive)
4,C=C1C2(C(=O)Nc3ccc(SC(F)F)cc3)CCC(C2)C1(C)C (stereo not drawn),8.53% (inactive)
5,Cc1ccc2c(CC(=O)OCC(=O)Nc3ccc(Cl)cn3)coc2c1,0.912% (inactive)
6,Cn1c(CCN2CCN(c3ccccn3)CC2)nc2cc(NS(=O)(=O)c3ccc(Cl)cc3)ccc21,5.35% (inactive)
7,Cc1ccc(NC(=O)c2ccc([N+](=O)[O-])s2)cc1S(=O)(=O)N1CCOCC1,-30.6% (inactive)
8,O=C1c2ccccc2C(=O)c2[nH]c(=O)[nH]c21,-21% (inactive)
9,Cc1[nH]nc2nc(SCC(=O)NC3CCCCC3)n(-c3ccc(Br)cc3)c(=N)c12,2.29% (inactive)
10,CC(C)OCCCNC(=O)c1cccc(NC(=O)c2ccccc2)c1,5.72% (inactive)
11,Oc1ccc(C[C@H]2CNC(=S)N2CC2CCCN2C[C@H](Cc2ccccc2)N2C[C@H](Cc3ccc(O)cc3)N(CCc3ccccc3)C2=S)cc1 (stereo partly drawn),-5.38% (inactive)
12,O=C(Nc1ccc(F)cc1)c1nc(S(=O)(=O)Cc2ccccc2)ncc1Cl,-15.2% (inactive)
13,COC(=O)C1=C(SC)N(c2ccccc2)C(c2ccccc2)CC1=O (stereo not drawn),7.57% (inactive)
14,C=C1C(=O)[C@@]23[C@H](O)C[C@@H]4C(C)(C)CC[C@H](O)[C@@]4(C)[C@@H]2CC[C@@H]1[C@H]3O,-28.3% (inactive)
15,CC(C)c1ccc(/C=C(\c2nc3ccccc3[nH]2)S(=O)(=O)c2ccccc2)cc1,2.37% (inactive)
16,O=C(NC1CC1)c1ccc2c(c1)C1C3CCC(C3)C1C(c1ccccc1)N2 (stereo not drawn),2.5% (inactive)
17,O=C(NCCC1CCCCN1S(=O)(=O)c1ccc(Cl)cc1)C(=O)NCc1ccncc1 (stereo not drawn),7.69% (inactive)
18,Nc1ncnc2c(C3OC(CO)C(O)C3O)scc12 (stereo not drawn),-7.69% (inactive)
19,COc1ccccc1-c1ccc(OCCCN2CCC(C(O)(c3ccccc3)c3ccccc3)CC2)cc1,1.56% (inactive)

# Test: non-specific cell cytotoxicity, dose response, cytotoxicity control for PAX8 inhibitor project, plate reader, dry powder samples (AID 743021; call rule not given here)
# Settings: cell line, non-specific cytotoxicity counter-screen; series mostly up to 35 µM; activity change, negative = cytotoxicity: at the top concentration
row,Structure (SMILES),"activity change, negative = cytotoxicity"
1,CCCN(CCC)Cc1c(C(=O)N/N=C/C(C)=C\c2ccco2)nnn1-c1nonc1N,16.8% (inactive)
2,CC1=C(C(=O)OC2CCCCC2)C(c2cccnc2)n2ncnc2N1 (stereo not drawn),39.1% (inactive)
3,O=C(CCCN1C(=O)/C(=C/c2cccc(Br)c2)SC1=S)Nc1cccnc1,23.5% (inactive)
4,COc1cccc(/C=C2\SC(=S)N(CCC(=O)NCCc3ccc(O)cc3)C2=O)c1,36.9% (inactive)
5,Cc1ccccc1N=C1N=C(N)c2ccccc21,15.2% (inactive)
6,CCSc1nc(-c2ccccc2)nc(C(Cl)Cl)n1,9.79% (inactive)
7,O=C(CCc1ccc(S(=O)(=O)NCc2ccccc2)cc1)NCc1ccco1,32.4% (inactive)
8,C[C@H](CO)N1C[C@H](C)[C@@H](CN(C)Cc2ccncc2)Oc2ccc(NC(=O)Nc3ccc(C(F)(F)F)cc3)cc2CC1=O,4.02% (inactive)
9,COc1ccc(C(=O)N/N=C/c2ccc(OC)c(CN3CCN(c4ccc(F)cc4)CC3)c2)cc1,-20.6% (inactive)
10,CN(Cc1ccccc1)N=Nc1nc[nH]c1C(N)=O,32.9% (inactive)
11,O=C(N/N=C/c1ccsc1)c1cc(-c2cccs2)nc2ccccc12,-31% (inactive)
12,O=C(Nc1cccc(NC(=O)c2ccccc2Cl)c1)c1ccc([N+](=O)[O-])o1,-16.3% (inactive)
13,Cc1ccc(-c2cn3cc(C)ccc3n2)cc1,-7.55% (inactive)
14,C[C@@H]1CCCCO[C@@H](CN(C)Cc2ccc(Cl)c(Cl)c2)[C@H](C)CN([C@@H](C)CO)C(=O)c2cc(NC(=O)CCC(F)(F)F)ccc2O1,-3.92% (inactive)
15,C=C1C(=O)O[C@@H]2[C@H]1CC[C@H](C)[C@]1(O)CCC(=O)[C@@]21C,-1.26% (inactive)
16,C=CC(=O)N1C/C(=C/c2ccc(Cl)cc2)C(=O)/C(=C\c2ccc(Cl)cc2)C1,81.7% (inactive)
17,Cc1ccc2c(c1C)-c1c(ccc(C)c1C)C(=O)C2=O,-6.85% (inactive)

row,Structure (SMILES),"activity change, negative = cytotoxicity"
1,COc1cc(Cl)c(NC2=CC(=O)C(=O)c3ccccc32)c(OC)c1,-30% (inactive)
2,O=C(Nc1ccc(Cl)cc1)Nc1ccc(N2CCCC2)c(S(=O)(=O)Nc2ccccc2Cl)c1,27.3% (inactive)
3,C[C@@H]1CCCCO[C@@H](CN(C)Cc2ccc3c(c2)OCO3)[C@H](C)CN([C@@H](C)CO)C(=O)c2cc(NC(=O)Nc3ccc(C(F)(F)F)cc3)ccc2O1,-27.6% (inactive)
4,O=C(Nc1cccc(C2=NCCN2)c1)Nc1cccc(C2=NCCN2)c1,26.9% (inactive)
5,C=C1C2(C(=O)Nc3ccc(SC(F)F)cc3)CCC(C2)C1(C)C (stereo not drawn),41.2% (inactive)
6,Cn1c(CCN2CCN(c3ccccn3)CC2)nc2cc(NS(=O)(=O)c3ccc(Cl)cc3)ccc21,13.6% (inactive)
7,Cc1ccc(NC(=O)c2ccc([N+](=O)[O-])s2)cc1S(=O)(=O)N1CCOCC1,14.7% (inactive)
8,O=C1c2ccccc2C(=O)c2[nH]c(=O)[nH]c21,-28.2% (inactive)
9,Cc1[nH]nc2nc(SCC(=O)NC3CCCCC3)n(-c3ccc(Br)cc3)c(=N)c12,-20.1% (inactive)
10,CC(C)OCCCNC(=O)c1cccc(NC(=O)c2ccccc2)c1,14.9% (inactive)
11,Oc1ccc(C[C@H]2CNC(=S)N2CC2CCCN2C[C@H](Cc2ccccc2)N2C[C@H](Cc3ccc(O)cc3)N(CCc3ccccc3)C2=S)cc1 (stereo partly drawn),1.62% (inactive)
12,O=C(Nc1ccc(F)cc1)c1nc(S(=O)(=O)Cc2ccccc2)ncc1Cl,-97.8% (inactive)
13,C=C1C(=O)[C@@]23[C@H](O)C[C@@H]4C(C)(C)CC[C@H](O)[C@@]4(C)[C@@H]2CC[C@@H]1[C@H]3O,13.5% (inactive)
14,CC(C)c1ccc(/C=C(\c2nc3ccccc3[nH]2)S(=O)(=O)c2ccccc2)cc1,19% (inactive)
15,O=C(NC1CC1)c1ccc2c(c1)C1C3CCC(C3)C1C(c1ccccc1)N2 (stereo not drawn),2.85% (inactive)
16,O=C(NCCC1CCCCN1S(=O)(=O)c1ccc(Cl)cc1)C(=O)NCc1ccncc1 (stereo not drawn),-24.4% (inactive)
17,Nc1ncnc2c(C3OC(CO)C(O)C3O)scc12 (stereo not drawn),-5.64% (inactive)
